# Compounds with a hit are over-represented: about 4.4% of the library has one in this group of screens.
# tim10-1 inh = growth inhibitors of tim10-1 mutant yeast, primary screen, luminescence, uHTS. S. cerevisiae tim10-1 ts strain growth, BacTiter-Glo, 24 h. inhibition, % at 20 µM. hit rate 2.2% among 330,000. AID 463190, 2010;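 active = inhibition of at least 40%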;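 also: mutant grown at 25 °C; 0% = DMSO wells with yeast and 100% = wells holding no yeast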
# tim23-1 inh = growth inhibitors of tim23-1 mutant yeast, primary screen, luminescence, uHTS. AID 463212, 2010. inhibition, % at 20 µM. S. cerevisiae tim23-1 growth, BacTiter-Glo luminescence, 24 h. hit rate 1.3% among 330,000;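 active = growth inhibition of the mutant yeast at or above 50%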;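 also: temperature-sensitive mutant grown at 25 °C; plate controls were DMSO-treated mutant yeast for no effect and medium wells lacking yeast for full effect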
# Mot1-301 SUMO = yeast Mot1-301 growth rescue at high temperature, primary screen, SUMOylation pathway inhibitor project, S. cerevisiae, ATP luminescence, 38.5C; AID 2716, 2010; growth rescue, % at 18.8 µM; hit rate 1% among 320,000; S. cerevisiae Mot1-301 growth rescue; percent above DMSO median, 100 means doubled;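 active = every valid replicate shows activation above 250% relative to neutral control wells; inactive = the rest, any valid replicate at or below 250%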;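 also: OY570 slx delta 5 strain wells were the positive control but not used for scaling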
# PfHsp90 set2 = growth inhibition of PfHsp90-expressing yeast, primary screen, antimalarial PfHsp90 inhibitor project, S. cerevisiae, BacTiter-Glo luminescence, single point, set 2; BacTiter-Glo ATP, 48 h; yeast lacking PDR1 and PDR3 efflux regulators; inhibition, % at 9.4 µM; hit rate 0.32% among 310,000;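 active = every replicate shows inhibition above about 80%, whatever the replicate mean, limit read from the data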;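 also: 0% = DMSO neutral controls and 100% = 20 µM radicicol positive controls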
# TIM10 inh = growth inhibitors of isogenic TIM10 control yeast, primary screen, counter-screen for tim10-1 yeast inhibitor project, luminescence, uHTS; inhibition, % at 10 µM; AID 463195, 2010; hit rate 1.4% among 330,000; S. cerevisiae TIM10 strain growth, BacTiter-Glo luminescence, 24 h;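 active = inhibition of 40% or more at the single tested concentration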;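 also: wild-type TIM10 isogenic control strain grown at permissive 25 °C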
# tim10-1 conf = growth inhibitors of tim10-1 mutant yeast, confirmation, single concentration, luminescence, S. cerevisiae; S. cerevisiae tim10-1 ts strain growth, BacTiter-Glo, 24 h; hit rate 56% among 7,400; shares compounds with tim10-1 inh; inhibition, % at 20 µM;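 active = inhibition of yeast growth at or above a set limit in either of two repeat tests at 20 µM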;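 also: tim10-1 mutant grown at permissive 25 °C to find synthetic lethal compounds; 0% = DMSO yeast wells and 100% = medium wells without yeast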
# Starred values were filed as active, the others as inactive; x = no result shown; ! = not active in a repeat.
SMILES,tim10-1 inh,tim23-1 inh,Mot1-301 SUMO,PfHsp90 set2,TIM10 inh,tim10-1 conf
CCOC(=O)/C(C#N)=C\c1cn(C)c2ccccc12,41*,20,-6,11,22,15
Cc1ccc(-n2[nH]c(C)c(/C=N/Nc3ccc([N+](=O)[O-])cc3[N+](=O)[O-])c2=O)cc1,49*,34,x,34,24,35*
COc1cccc(-c2nn3c(-c4cccc(C)c4)nnc3s2)c1,44*,28,-24,-6,19,25
O=C(NCCO)/C(=C\c1ccc([N+](=O)[O-])o1)NC(=O)c1ccccc1,12,3,7,7,1,x
Cc1ccc(S(=O)(=O)NCC(=O)OCCOc2ccccc2F)cc1,25,18,-6,-7,3,x
O=C(Nc1ccc(N2CCN(C(=O)c3ccccc3F)CC2)cc1)c1cncc(Br)c1,46*,35,-10,4,13,31*
COc1ccc(N2CCN(C(=O)CSc3nnc(-c4cc5ccccc5cc4O)n3C)CC2)cc1,45*,33,1,0,22,19
O=c1c2ccccc2oc2ccc(C#CC3(O)CCCCC3)cc12,45*,30,-20,-13,21,36*
Cc1nn(Cc2ccc(Cl)cc2)c(C)c1NC(=O)c1noc2c1CCCCC2,43*,38,28,x,35,44*
CC(=O)Nc1ccc(NC(=O)C(C)OC(=O)CNC(=O)c2ccc(-c3ccccc3)cc2)cc1 (centres undefined),0,-3,-21,x,-3,x
CCOC(=O)n1c(=O)n(Cc2ccc(OC)cc2)c2ccccc21,50*,49,-12,13,21,46*
S=c1[nH]nc(C2CCCCC2)n1/N=C/c1ccncc1,12,-3,12,18,-11,x
COc1cc(CNCCN(C)C)c(Br)cc1OC1CCCC1,5,14,-15,23,-8,x
Cc1ccnc(NC(=O)c2ccccc2NC(=O)c2ccccc2)c1,50*,41,4,-4,12,33*
COc1ccc(N2CCN(C(=O)c3cc(-c4cc(OC)ccc4OC)nc4ccccc34)CC2)cc1,32,21,31,-17,14,x
Cc1cccc(/C=C/c2onc(C)c2S(=O)(=O)N2CCC(C(=O)NC(C)(C)C)CC2)c1,3,5,-9,-6,-6,x
CC(OC(=O)c1ccncc1)C(=O)NC1CCCC1 (centres undefined),-7,15,-13,6,0,x
CCN(CC)C(=O)C1CCN(S(=O)(=O)c2c(C)noc2/C=C/c2cccc(C)c2)CC1,41*,34,3,-6,16,10
Cn1c(CC(=O)Nc2ccc(Cl)cc2)nnc1SCC(=O)N1CCOCC1,-9,6,-2,21,-6,x
COc1ccc(/C=C/C(=O)c2ccccc2)c(OC)c1,44*,20,449,5,22,25
Cc1cccc(C)c1NC(=S)N(Cc1ccccc1)Cc1cccs1,42*,34,21,-39,24,39*
COc1ccc(C(=O)OCC(=O)Nc2cc(S(=O)(=O)N3CCOCC3)ccc2N2CCCC2)cc1,-10,-12,10,27,4,x
Cc1cc(N2CCN(C)CC2)nc2ccc(NC(=S)N3CCN(c4ccc(F)cc4)CC3)cc12,13,10,1,11,-2,x
COc1cc2c(C#N)c(N3CCCC3)nc(N)c2c(N)n1,43*!,48,-15,10,27,22
FC(F)Sc1nc2ccccc2[nH]1,18,-6,44,3,9,x
SMILES,tim10-1 inh,tim23-1 inh,Mot1-301 SUMO,PfHsp90 set2,TIM10 inh,tim10-1 conf
CNc1sc(C(=O)c2ccc(F)cc2)c(N)c1-c1nc2ccccc2s1,41*,42,-9,-10,35,23
CSc1cccc(NC(=O)C2CCCN(c3ncnc4c3nc3n4CCCCC3)C2)c1 (centres undefined),48*,38,9,3,9,4
O=C(c1cc2cc(F)ccc2[nH]1)N1CCN(Cc2ccc3c(c2)OCO3)CC1,44*,30,19,-6,20,-18
CCOc1ccc(C(=O)Nc2cc3c(cc2N2CCCC2)n(CC)c(=O)n3CC)cc1OCC,3,19,296,26,11,x
CCn1cc(CCC(=O)NCc2ccccc2OC)c2ccccc21,6,7,7,-31,9,x
CCCC(=O)Nc1cc(C)c(NC(=O)C23CC4CC(CC(C4)C2)C3)cn1,42*,24,279,4,36,32*
Nc1c(C(=O)c2ccc(Br)cc2)oc2ccccc12,5,18,3,9,17,x
COc1ccccc1N(CC(=O)NC1CCCC1)S(=O)(=O)c1cccc(C(F)(F)F)c1,26,37,x,-30,16,x
O=C(CCC(=O)N1CCN(c2ccc(Cl)c(Cl)c2)CC1)c1ccccc1,42*,23,19,3,10,15
CCCCCC(=O)Nc1nc(C)c(-c2csc(Nc3ccc(Cl)cc3)n2)s1,41*,21,123,4,28,26
C=CCOC(=O)C(C#N)c1nc2ccccc2nc1N1CCN(Cc2ccc3c(c2)OCO3)CC1 (centres undefined),41*,42,14,-35,23,26
CCOc1ccccc1N1CCN(C(=O)c2cc(-c3cc(OC)ccc3OC)nc3ccccc23)CC1,27,22,-26,-6,9,x
OC1(C#Cc2c(-c3ccsc3)oc3ccc(N4CCOCC4)cc23)CCCCC1,41*,31,-23,-37,24,5
Cc1ccc(C(=O)N2CCC3(CC2)Oc2ccc(F)cc2C(=O)C32CC(c3ccc(Cl)cc3)=NO2)s1 (centres undefined),51*,0,-6,x,-6,33*
N#CCc1nn2c(-c3ccccc3)ccnc2c1C#N,43*,30,3,-23,10,28
Fc1ccc(Cn2nnnc2C(c2ccc(Cl)cc2)N2CCSCC2)cc1 (centres undefined),42*,35,x,17,40,31
Oc1ccc(-c2nccc(-c3ccc(Cl)cc3)n2)cc1,42*,49,33,9,36,43*
CNc1ccccc1C(=O)OCC(=O)N(CCOC)c1c(N)n(CC(C)C)c(=O)[nH]c1=O,1,-8,x,x,1,x
N/C(=N\OC(=O)CCCc1ccccc1)c1ccccc1Cl,50*,49,-3,0,31,59*
O=c1ccc2cc(S(=O)(=O)Nc3ccc(Br)cc3)ccc2o1,14,29,-20,4,9,x
CCCc1cc(-c2n[nH]c(=S)n2C(C)c2ccccc2)cs1 (centres undefined),48*,45,57,-114,14,19
COc1ccc(NC2CCN(C3CC(=O)N(c4ccc(F)c(Cl)c4)C3=O)CC2)cc1 (centres undefined),54*,33,59,102*,37,42*
